# Compound activity from PubChem BioAssay.
# Shown are actives, neighbours in structure and some others; about 12% of the full set was active somewhere.
# Sm TGR block: blocks Schistosoma mansoni thioredoxin glutathione reductase; Q962Y6; purified TGR, DTNB reduction, TNB absorbance 405 nm; Potency, µM (titrated, usually from 114 µM), without a hit: top-dose activity change, negative = inhibition, usual class: inhibitors; 360,000 compounds, 3% hits; also: % is scaled to controls: 0 for no effect and ±100 for the full control effect; nearly all actives have a fitted effect of over 60% in size
#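 Kinetic colorimetric format: TGR-catalysed, NADPH-driven DTNB reduction monitored via TNB absorbance. Enzyme dispensed at 20 nM; compound exposure 15 min at room temperature before reaction start.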
# Pf growth 48h: inhibits P. falciparum growth in the first generation, 48 h; Potency, µM (doses to about 28.7 µM), inactives show at the top dose activity change, negative = inhibition, most hits filed as inhibitors; AID 504832; P. falciparum luciferase growth in erythrocytes, 48 h; 310,000 compounds, 5.9% hits; also: % is scaled to controls: 0 for no effect and ±100 for the full control effect
#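 Here the parasites carry a stable luciferase gene and grow inside erythrocytes in Albumax-based RPMI medium with compound for one erythrocytic cycle. Activity is scored as loss of luminescent signal.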
# Pf growth 96h: P. falciparum growth inhibition at 96 hours | Potency, µM (doses to about 28.7 µM), without a hit: at the highest dose activity change, negative = inhibition, most hits filed as inhibitors | P. falciparum luciferase reporter growth, 96 h | 320,000 compounds, 6.9% hits; also: % is scaled to controls: 0 for no effect and ±100 for the full control effect
#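 Erythrocytes infected with luciferase-expressing P. falciparum were dispensed at 2% hematocrit and 0.05% parasitemia (final), then incubated with compounds 96 hours at 37 C in 5% CO2. Luminescence after detection reagent addition reported growth.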
# SARS PLP yeast: SARS-CoV PLP inhibition in yeast; S. cerevisiae expressing SARS-CoV PLpro, growth rescue; Potency, µM (top dose mostly 32.9 µM), without a hit: top-dose activity, positive = growth rescue, actives largely listed as activators; 330,000 compounds, 0.19% hits; calls by dose curve; also: 0% is about no effect; nearly all actives have a fitted effect of over 55% in size
# Numbers without * were called inactive; ? = inconclusive; . = no result shown; [ ] = another dose, or the depositor's remark. Unless noted, calls follow the shape of the dose curve; as a rule, active = well fitted curve in the direction sought with a large enough effect; inconclusive = small, poorly fitted or top-dose-only effect, or another doubt; inactive = no such curve, though single readings can be large; an effect the other way counts as inactive or inconclusive. Potency is read from the fitted curve at half-maximal effect.
SMILES,Sm TGR block,Pf growth 48h,Pf growth 96h,SARS PLP yeast
Clc1cccc(OCCCn2ccnc2)c1,-10.5%,-9.4%,?,-2.3%
CCCC(C(=O)NC1CCCC1)N(Cc1ccccc1Cl)C(=O)c1snc(C(N)=O)c1N (centres undefined),-2.0%,?,-11.1%,-0.7%
COc1cc(C2OCC3C(c4ccc(OC5OC(CO)C(O)C(O)C5O)c(OC)c4)OCC23)ccc1O (centres undefined),35.5µM*,44.1%,25.7%,1.3%
O=C(NC12CC3CC(CC(C3)C1)C2)c1ccc(Br)o1,-1.6%,?,?,2.2%
CCOCCCNc1nc2cc(OC)c(OC)cc2c2nc(-c3ccccc3)nn12,5.3%,.,.,.
NC(=O)/C(=C/c1ccco1)NC(=O)/C=C/c1ccccc1,?,-2.6%,?,2.7%
COc1ccc(C2=NO[C@@](CC(=O)O)(C(=O)Nc3ccc4c(c3)OCCO4)C2)cc1,22.4µM*,-1.9%,24.8%,3.2%
CC(C)CCOP(N)(=O)Oc1ccccc1Cl (centres undefined),0.0%,?,-54.5%,2.0%
CCOC(=O)Cc1csc(NC(=O)c2c(O)c3ccccc3n(CCC(C)C)c2=O)n1,-5.1%,?,-17.9%,0.3%
CC(C)COc1ccc(-c2nnc(-c3ccco3)o2)cc1,-18.8%,117.3%,?,-10.2%
CC1(C)CC(NC(=O)Nc2ccc([N+](=O)[O-])cc2)CC(C)(C)N1,-9.8%,-28.3%,-12.0%,-0.6%
CCc1ccc(-c2csc(NC(=O)Oc3ccccc3)n2)cc1,-10.0%,196.3%,11.7µM*,-66.3%
Cc1ccc(SC[C@H](Cc2ccccc2)N2CCN(CCc3ccccc3)CCC2=O)cc1,-33.3%,?,?,-0.4%
Cc1oc2c(CN3CCCCC3)c(O)ccc2c(=O)c1-c1ccc(Br)cc1,1.1%,?,1.17µM*,2.5%
COc1ccc(C2C3=C(CCCC3=O)Nc3ccc4ncccc4c32)cc1OC (centres undefined),20µM*,-26.9%,0.294µM*,-0.5%
Cc1ccc(/C=C2\SC(N3CCCCC3)=NC2=O)cc1,-24.0%,-5.2%,390.1%,-10.2%
Cc1c(C=O)c2ccccc2n1CCOc1ccccc1F,10.5%,?,8.28µM*,?
Cc1ccc2c(C)nc(/N=C(\N)NC(=O)N3c4ccccc4Sc4ccccc43)nc2c1,4.4%,13.1µM*,-102.9%,-22.6%
Cc1ccccc1C(=O)N1CCN(c2ccc(NC(=O)Cc3ccccc3)cc2)CC1,-0.5%,?,?,7.2%
O=C(Nc1ccccc1Sc1ccccc1)C1CCCO1 (centres undefined),44.7µM*,-3.3%,?,-4.5%
CCN1CCN(c2ccc(N)cc2C)CC1,3.1%,?,?,0.9%
COc1ccc([C@@H]2[C@@H]3C(=O)N(C(C)(C)C)C(=O)[C@@H]3[C@]3(Cc4ccccc4)C(=O)N(c4ccc(OC)cc4)C(=O)N23)cc1,2.8%,?,?,7.0%
Cc1nc(SCC(=O)NCc2ccco2)c2c3c(sc2n1)CCCC3,-8.7%[11.4 µM],.,?,-11.0%
COc1ccccc1-c1nnc(SCC(=O)Nc2oc(C)c3c(C)n[nH]c(=O)c23)n1C,19.3%,4.8%,10.8%,-1.7%
Fc1ccc(Nc2nc(-c3cccc(Cl)c3)c3c(n2)-c2ccccc2OC3)cc1,6.5%,.,.,.
SMILES,Sm TGR block,Pf growth 48h,Pf growth 96h,SARS PLP yeast
Nc1nc(SCC(=O)Nc2ccccc2)nc2nc3c(cc12)CCCC3,-1.1%,54.1%,-15.9%,-10.9%
OC(Cn1ccnc1)c1ccc(Cl)cc1Cl (centres undefined),18.3%,10.4µM*,9.28µM*,-21.2%
O=C(O)c1cc(NCc2cccs2)ccc1N1CCOCC1,-9.2%,17.7%,-16.5%,-1.2%
CCOc1ccc(NC(=O)C2CCC(CNS(=O)(=O)c3ccc4c(c3)CCCC(=O)N4)CC2)cc1 (centres undefined),-1.3%,.,.,.
Cc1cc(Cn2ccnc2)c(C)c([N+](=O)[O-])c1Cn1ccnc1,-4.6%,10.4µM*,?,0.0%
OC(CN1CCN(c2ccccn2)CC1)Cn1c2ccccc2c2ccccc21 (centres undefined),2.3%,?,1.85µM*,-4.7%
CSc1ncc2c(n1)-c1ccccc1N(Cc1ccc(F)cc1)S2(=O)=O,4.8%,.,.,.
Cc1cc(N)ccc1N1CCCC1,5.01µM*,0.465µM*,0.415µM*,-9.1%
CC(=O)c1c(C)oc2c1C(=O)c1ccccc1C2=O,3.6%,?,-29.3%,25.7%
C/C(=N\NC(=O)c1sccc1C)c1ccncc1,5.7%,98.3%,7.38µM*,-1.5%
O=C(Nc1ccccc1)c1ccc(-c2ccc([N+](=O)[O-])cc2)o1,3.55µM*,?,37.3%,-3.8%
O=C(Nc1nnc2n1CCS2)c1cc(C(F)(F)F)cc(C(F)(F)F)c1,11.0%,.,.,.
CCC(C)(C)n1nnnc1C(c1ccncc1)N1CCN(c2cccc(OC)c2)CC1 (centres undefined),-16.4%,0.0%,2.62µM*,0.6%
NC1=NC(=O)/C(=C\c2cccnc2)S1,0.1%,7.8%,9.28µM*,-4.0%
COc1ccc(/C=N/Nc2nnc(-c3ncc[nH]3)c3ccccc23)cc1,3.6%,98.1%,189.0%,0.5%
NC(=O)C1CCN(CCC(=O)Nc2cccc(Cl)c2)CC1,-1.1%,-0.7%,1.8%[5.75 µM],4.3%
COc1ccccc1OCC(=O)N(Cc1nc(-c2ccccc2)no1)C1CCCCC1,4.6%,13.1µM*,.,-24.8%
CC(=O)Nc1ccc(NC(=O)c2ccc(C3SCC(=O)N3CCc3ccccc3)cc2)cc1 (centres undefined),-9.5%,-19.0%,11.7µM*,19.5%
Cc1cccc(NC(=O)c2cnc3sccn3c2=O)c1,2.6%,159.9%,411.8%,-1.2%
CCc1ccccc1-n1cnc2cc(C(=O)NC3CCCCCC3)ccc21,1.0%,.,.,.
N/C(=N\OC(=O)Cc1ccc(Cl)cc1)c1ccccn1,9.8%,.,-7.2%,9.6%
